Assay results: the supplement of paper PMC9262897, “Low-cost anti-mycobacterial drug discovery using engineered E. coli” (Nature Communications, 2022)
Where a name gives a salt, the structure may show the parent alone. ± gives the standard deviation of the averaged measurements.

Columns and labels:
Assay in all cases: growth (OD600 after 10 h); higher = more growth (less inhibition)
[1] = tested on: E. coli TESEC Alr+ wild-type control; details: compound 0.1 mM; raw OD600 reference: median of DMSO wells 0.241, cell-free background 0.041
Procedure: (§1)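 TESEC Mtb Alr E. coli, or the Alr+ wild-type control, in 384-well plates with Prestwick library compounds at 0.1 mM and 1% DMSO, across arabinose induction levels of 1E3 to 1E7 nM. Growth is read as OD600 after 10 h at 37 °C in triplicate biological replicates.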

[2] = tested on: E. coli TESEC Mtb Alr; details: compound 0.1 mM
Procedure: as §1

[3] = tested on: E. coli TESEC Mtb Asd; details: compound 0.1 mM
Procedure: (§2)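 TESEC E. coli strains in which the native enzyme is deleted and replaced by arabinose-inducible Mtb Asd, DapB, CysH or TrpD, each grown in its selective medium. Strains were screened against the Prestwick library at 0.1 mM and 1% DMSO in 384-well format at low and high arabinose induction. Growth is read as OD600 after 10 h in triplicate.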

[4] = tested on: E. coli TESEC Mtb DapB; details: compound 0.1 mM
Procedure: as §2

[5] = tested on: E. coli TESEC Alr+ wild-type control; details: compound 0.1 mM; raw OD600 reference: median of DMSO wells 0.49, cell-free background 0.052
Procedure: (§3)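 TESEC Mtb Alr E. coli (ΔaraC ΔtolC ΔentC Δalr ΔdadX, arabinose-inducible Mtb Alr) or the Alr+ wild-type control strain, grown in defined M9-fructose medium without D-alanine in 96-well plates with Prestwick library compounds at 0.1 mM and 1% DMSO. Low Alr induction is 0.1 µM arabinose and high induction is 10 mM arabinose.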

[6] = tested on: E. coli TESEC Mtb Alr; details: compound 0.1 mM; remark: listed apart in the source
Procedure: as §3

[7] = arabinose 1000 nM, raw OD600 reference: median of DMSO wells 0.294, cell-free background 0.041
[8] = arabinose 10000 nM, raw OD600 reference: median of DMSO wells 0.264, cell-free background 0.041
[9] = arabinose 100000 nM, raw OD600 reference: median of DMSO wells 0.201, cell-free background 0.041
[10] = arabinose 1000000 nM, raw OD600 reference: median of DMSO wells 0.193, cell-free background 0.041
[11] = arabinose 10000000 nM, raw OD600 reference: median of DMSO wells 0.146, cell-free background 0.041
[12] = arabinose induction (level): High, raw OD600 reference: median of DMSO wells 0.331, cell-free background 0.041
[13] = arabinose induction (level): Low, raw OD600 reference: median of DMSO wells 0.417, cell-free background 0.041
[14] = arabinose induction (level): High, raw OD600 reference: median of DMSO wells […], cell-free background 0.041
[15] = arabinose induction (level): Low, raw OD600 reference: median of DMSO wells 0.227, cell-free background 0.041
[16] = arabinose 100 nM, raw OD600 reference: median of DMSO wells 0.413, cell-free background 0.052
[17] = arabinose 10000000 nM, raw OD600 reference: median of DMSO wells […], cell-free background 0.052

SMILES | growth [1] | growth [2, 7] | growth [2, 8] | growth [2, 9] | growth [2, 10] | growth [2, 11] | growth [3, 12] | growth [3, 13] | growth [4, 14] | growth [4, 15] | growth [5] | growth [6, 16] | growth [6, 17]
CC(=O)OCC1=C(C(=O)O)N2C(=O)[C@@H](NC(=O)Cc3cccs3)[C@H]2SC1 [Cephalothin sodium salt] | 0.305 ± 0.0066 | 0.334 ± 0.017 | 0.209 ± 0.0072 | 0.283 ± 0.03 | 0.172 ± 0.0079 | 0.174 ± 0.0022 | 0.421 ± 0.021 | 0.421 ± 0.058 | 0.206 ± 0.013 | 0.258 ± 0.0063 | 0.447 ± 0.04 | 0.332 ± 0.027 | 0.35 ± 0.015
CCN1CCCC1CNC(=O)c1cc(S(=O)(=O)CC)c(N)cc1OC (centres undefined) [Amisulpride] | 0.235 ± 0.0063 | 0.3 ± 0.011 | 0.253 ± 0.005 | 0.251 ± 0.025 | 0.169 ± 0.003 | 0.16 ± 0.0017 | 0.332 ± 0.093 | 0.377 ± 0.067 | 0.224 ± 0.02 | 0.239 ± 0.031 | 0.578 ± 0.046 | 0.408 ± 0.011 | 0.3237 ± 0.0029
CCN(CC)CCOC(=O)C1(C2CCCCC2)CCCCC1 [Dicyclomine hydrochloride] | 0.137 ± 0.0054 | 0.115 ± 0.063 | 0.195 ± 0.0043 | 0.157 ± 0.016 | 0.06453 ± 0.00058 | 0.103 ± 0.0024 | 0.137 ± 0.014 | 0.21 ± 0.049 | 0.144 ± 0.0069 | 0.183 ± 0.041 | 0.46 ± 0.008 | 0.393 ± 0.017 | 0.11 ± 0.003
CCC(=O)O[C@]1(C(=O)CCl)[C@@H](C)C[C@H]2[C@@H]3CCC4=CC(=O)C=C[C@]4(C)[C@@]3(F)[C@@H](O)C[C@@]21C [Clobetasol propionate] | 0.148 ± 0.0028 | 0.19 ± 0.034 | 0.186 ± 0.011 | 0.161 ± 0.01 | 0.0968 ± 0.0071 | 0.156 ± 0.0017 | 0.264 ± 0.097 | 0.178 ± 0.017 | 0.145 ± 0.019 | 0.169 ± 0.021 | 0.326 ± 0.017 | 0.407 ± 0.015 | 0.122 ± 0.05
CCCCc1oc2ccccc2c1C(=O)c1cc(I)c(OCCN(CC)CC)c(I)c1 [Amiodarone hydrochloride] | 0.263 ± 0.01 | 0.325 ± 0.0083 | 0.324 ± 0.0065 | 0.193 ± 0.0069 | 0.177 ± 0.0065 | 0.153 ± 0.0059 | 0.284 ± 0.017 | 0.338 ± 0.033 | 0.185 ± 0.0075 | 0.227 ± 0.0068 | 0.58 ± 0.025 | 0.424 ± 0.057 | 0.316 ± 0.044
CC[C@H]1OC(=O)[C@H](C)[C@@H](O[C@H]2C[C@@](C)(OC)[C@@H](O)[C@H](C)O2)[C@H](C)[C@@H](O[C@@H]2O[C@H](C)C[C@H](N(C)C)[C@H]2O)[C@](C)(O)C[C@@H](C)/C(=N\OCOCCOC)[C@H](C)[C@@H](O)[C@]1(C)O [Roxithromycin] | 0.0423 ± 0.0011 | 0.0412 ± 0.00062 | 0.04067 ± 0.00015 | 0.0421 ± 0.0001 | 0.04023 ± 0.00015 | 0.0439 ± 0.002 | 0.0582 ± 0.0066 | 0.205 ± 0.25 | 0.0507 ± 0.0027 | 0.0505 ± 0.00097 | 0.05257 ± 0.00029 | 0.0564 ± 0.0015 | 0.0513 ± 0.00036
CC(C)(C)NC(=O)[C@H]1CC[C@H]2[C@@H]3CC[C@H]4NC(=O)C=C[C@]4(C)[C@H]3CC[C@]12C [Finasteride] | 0.121 ± 0.003 | 0.201 ± 0.015 | 0.201 ± 0.0065 | 0.133 ± 0.0022 | 0.0954 ± 0.00085 | 0.144 ± 0.0043 | 0.308 ± 0.064 | 0.268 ± 0.064 | 0.183 ± 0.0049 | 0.228 ± 0.006 | 0.351 ± 0.011 | 0.366 ± 0.022 | 0.182 ± 0.03
CC(=O)OCC(=O)[C@@]1(OC(C)=O)[C@@H](C)C[C@H]2[C@@H]3C[C@H](F)C4=CC(=O)C=C[C@]4(C)[C@@]3(F)[C@@H](O)C[C@@]21C [Diflorasone Diacetate] | 0.159 ± 0.0032 | 0.178 ± 0.0085 | 0.162 ± 0.0026 | 0.194 ± 0.014 | 0.112 ± 0.0026 | 0.17 ± 0.0046 | 0.263 ± 0.03 | 0.228 ± 0.008 | 0.198 ± 0.03 | 0.221 ± 0.0089 | 0.398 ± 0.015 | 0.394 ± 0.014 | 0.289 ± 0.0096
O=C(O)COCCN1CCN(C(c2ccccc2)c2ccc(Cl)cc2)CC1 (centres undefined) [Cetirizine dihydrochloride] | 0.21 ± 0.0098 | 0.275 ± 0.0074 | 0.25 ± 0.006 | 0.218 ± 0.017 | 0.183 ± 0.0077 | 0.14 ± 0.0034 | 0.223 ± 0.017 | 0.273 ± 0.045 | 0.168 ± 0.013 | 0.199 ± 0.019 | 0.655 ± 0.047 | 0.41 ± 0.014 | 0.349 ± 0.022
Fc1ccc(C(c2ccc(F)cc2)N2CCN(C/C=C/c3ccccc3)CC2)cc1 [Flunarizine dihydrochloride] | 0.0778 ± 0.012 | 0.11 ± 0.019 | 0.0787 ± 0.0024 | 0.116 ± 0.012 | 0.0591 ± 0.0018 | 0.0509 ± 0.0027 | 0.0843 ± 0.013 | 0.056 ± 0.0016 | 0.0896 ± 0.0018 | 0.163 ± 0.065 | 0.234 ± 0.0076 | 0.318 ± 0.037 | 0.128 ± 0.014
CCN(CC)CCNC(=O)c1cc(Br)c(N)cc1OC [Bromopride] | 0.243 ± 0.025 | 0.312 ± 0.011 | 0.256 ± 0.0069 | 0.196 ± 0.0058 | 0.181 ± 0.006 | 0.1557 ± 0.00098 | 0.467 ± 0.025 | 0.4797 ± 0.0047 | 0.196 ± 0.014 | 0.256 ± 0.033 | 0.428 ± 0.011 | 0.4074 ± 0.0017 | 0.316 ± 0.022
CC(=O)O[C@]1(C(C)=O)CC[C@H]2[C@@H]3C=C(C)C4=CC(=O)CC[C@]4(C)[C@H]3CC[C@@]21C [Megestrol acetate] | 0.206 ± 0.022 | 0.285 ± 0.024 | 0.266 ± 0.013 | 0.16 ± 0.003 | 0.164 ± 0.0052 | 0.163 ± 0.016 | 0.441 ± 0.041 | 0.46 ± 0.026 | 0.2058 ± 0.0013 | 0.248 ± 0.034 | 0.212 ± 0.22 | 0.291 ± 0.12 | 0.302 ± 0.041
CCN(CC)CCOC(=O)C(c1ccccc1)C1CCCCC1 (centres undefined) [Drofenine hydrochloride] | 0.149 ± 0.0031 | 0.203 ± 0.017 | 0.218 ± 0.0035 | 0.16 ± 0.0022 | 0.0678 ± 0.00092 | 0.1432 ± 0.00046 | 0.119 ± 0.0039 | 0.271 ± 0.017 | 0.156 ± 0.0038 | 0.179 ± 0.014 | 0.428 ± 0.026 | 0.407 ± 0.019 | 0.168 ± 0.058
